Out of some 2,300 compounds screened, about 330 (14%) showed activity. Only a sample is shown. Values without a mark were called inactive.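 Rule for the calls: active = median modified Z-score above 1.96; inactive = 1.96 or below.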

The test system of the assay is HepG2 Srxn1-GFP reporter cells (+30 nM CDDO-Me). Put plainly: Srxn1-GFP intensity median modified Z-score relative to plate median; higher = stronger NRF2 / oxidative stress reporter activation, active = hit call of the paper. The following applies: 10 µM; exposure time: 24h. An outline of the steps: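 Per-cell cytoplasmic GFP was measured on confocal images of formaldehyde-fixed, Hoechst-stained HepG2 Srxn1-GFP BAC reporter cells, excluding images with fewer than 100 cells. Before this, the cells (20,000 per well, 96-well plates) were co-exposed for 24 h to compound at 10 μM and an NRF2 activator at 30 nM with ≤0.1% DMSO, in three replicate plates. Each value is the median over replicates of the per-plate modified Z-score of GFP intensity. That score was scaled with 1.4826 × median absolute deviation.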
Consider `O=C1CC[C@@]2(O)[C@H]3Cc4ccc(O)c5c4C2(CCN3CC2CC2)C1O5` (some centres not stated) [euspeclibcmpd560], for which the “Srxn1-GFP intensity median modified Z-score” value is -0.0532.

Take `Cc1c[nH]cn1` [euspeclibcmpd2111]: the “Srxn1-GFP intensity median modified Z-score” value is -0.158. Under `CC1=CCC[C@@H]2C1(C)CCC(C)[C@@]2(C)CC/C(C)=C/Cn1c[n+](C)c2c(=N)nc[nH]c21` (some centres not stated) [euspeclibcmpd1491] stands 13.7 (active). Then `COc1ccc2c(c1O)[C@@]13CCN(C)[C@@H](C2)C1=CC(OC)C(=O)C3` (some centres not stated) [euspeclibcmpd1375], with -0.172; and `CC(C)c1ccc2c(c1O)CCC1c3coc(O)c3CC[C@]21C` (some centres not stated) [euspeclibcmpd2379], with -0.468; and `Nc1ccc([As](=O)(O)O)cc1` [euspeclibcmpd2461], with 11.1 (active). Under `O=C1CC2OCC=C3CN4CC[C@]56c7ccccc7N1C5[C@H]2[C@H]3CC46` (some centres not stated) [euspeclibcmpd327] stands -0.00366. Take `COP(=S)(OC)Oc1ccc(SC)c(C)c1` [euspeclibcmpd1025]: the “Srxn1-GFP intensity median modified Z-score” value is -0.288. As for `O=C(CCCN1CCC2(CC1)C(=O)NCN2c1ccccc1)c1ccc(F)cc1` [euspeclibcmpd405], the “Srxn1-GFP intensity median modified Z-score” value was 10.2 (active).

As to `C#C[C@]1(O)CCC2C3CC=C4CC(=O)CCC4C3CC[C@@]21C` (some centres not stated) [euspeclibcmpd2269], the “Srxn1-GFP intensity median modified Z-score” value is 1.21. Regarding `C#C[C@]1(O)CCC2C3CC=C4CC(=O)CCC4C3CC[C@@]21C` (some centres not stated) [euspeclibcmpd2279], the “Srxn1-GFP intensity median modified Z-score” value is 0.0789. Then `CCCCOC(=O)c1ccccc1C(=O)OCCCC` [euspeclibcmpd1242], with -0.441; and `CCCCCCCCC(=O)NCc1ccc(O)c(OC)c1` [euspeclibcmpd1268], with -0.241; and `C[C@H]1CC[C@]2(NC1)OC1CC3C4CCC5C[C@@H](O[C@@H]6O[C@H](CO)[C@H](O[C@H]7O[C@H](CO)[C@@H](O)[C@H](O[C@@H]8OC[C@@H](O)[C@H](O)[C@H]8O)[C@H]7O[C@@H]7O[C@H](CO)[C@@H](O)[C@H](O)[C@H]7O)[C@H](O)[C@H]6O)CC[C@]5(C)C4CC[C@]3(C)C1[C@@H]2C` (some centres not stated) [euspeclibcmpd480], with 71.3 (active).

As to `CC1CCC2(OC1)OC1C(O)C3C4CCC5CC(OC6OC(CO)C(OC7OC(CO)C(O)C(OC8OCC(O)C(O)C8O)C7OC7OC(CO)C(O)C(OC8OC(CO)C(O)C(O)C8O)C7O)C(O)C6O)C(O)CC5(C)C4CCC3(C)C1C2C` (configuration not stated) [euspeclibcmpd1933], the “Srxn1-GFP intensity median modified Z-score” value was 22.3 (active). Regarding `CC(=O)O[C@H]1C[C@H](O[C@H]2[C@@H](O)C[C@H](O[C@H]3[C@@H](O)C[C@H](O[C@H]4CC[C@@]5(C)C(CCC6C5C[C@@H](O)[C@]5(C)C(c7coc(O)c7)CC[C@]65O)C4)O[C@@H]3C)O[C@@H]2C)O[C@H](C)[C@H]1O[C@@H]1O[C@H](CO)[C@@H](O)[C@H](O)[C@H]1O` (some centres not stated) [euspeclibcmpd420], the “Srxn1-GFP intensity median modified Z-score” value was -0.493. On to `C[C@@H]1CC[C@@]2(NC1)O[C@H]1C[C@H]3C4CC=C5C[C@@H](O)CC[C@]5(C)C4CC[C@]3(C)C1[C@@H]2C` (some centres not stated) [euspeclibcmpd1732], for which the “Srxn1-GFP intensity median modified Z-score” value was 0.173.
